Measured values: PubChem BioAssay (NCI)
The panel holds about 83,000 compounds, 20% with a hit somewhere; the sample as a whole holds those more often.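 Cell lines were cultured in 96-well plates, exposed to a single compound concentration, and assessed for percent growth 48 hours later.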 The source made the active and inactive calls. How the source made its calls: active means growth percent below 10; inactive means the rest.

What was measured:
Assay in all cases: NCI-60 one-dose screen, 48 h (100 = growth as untreated, 0 = no growth, -100 = all killed)
[1] = system: HT29 colon; settings: 10 µM unless noted
[2] = system: SNB-75 CNS; settings: 10 µM unless noted
[3] = system: SNB-19 CNS; settings: 10 µM unless noted
[4] = system: U251 CNS; settings: 10 µM unless noted
[5] = system: PC-3 prostate; settings: 10 µM unless noted
[6] = system: SK-MEL-5 melanoma; settings: 10 µM unless noted
[7] = system: UACC-62 melanoma; settings: 10 µM unless noted
[8] = system: LOX IMVI melanoma; settings: 10 µM unless noted
[9] = system: SK-MEL-28 melanoma; settings: 10 µM
[10] = system: SK-MEL-2 melanoma; settings: 10 µM unless noted
[11] = system: SN12C renal; settings: 10 µM unless noted
[12] = system: UO-31 renal; settings: 10 µM unless noted
[13] = system: TK-10 renal; settings: 10 µM unless noted
[14] = system: ACHN renal; settings: 10 µM unless noted
[15] = system: CAKI-1 renal; settings: 10 µM unless noted
[16] = system: A498 renal; settings: 10 µM unless noted
[17] = system: CCRF-CEM leukemia; settings: 10 µM unless noted
[18] = system: MOLT-4 leukemia; settings: 10 µM unless noted
[19] = system: SR leukemia; settings: 10 µM unless noted

Measured: growth

Nc1nonc1-n1nncc1-c1cccnc1
inactive: [1] 107% | [2] 81.2% | [3] 129% | [4] 101% | [5] 105% | [6] 106% | [7] 112% | [8] 98.3% | [9] 105% | [10] 111% | [11] 117% | [12] 92.9% | [13] 107% | [14] 105% | [15] 95.1% | [16] 81.9% | [17] 106% | [18] 91.4% | [19] 103%

O=NN(Cc1cccnc1)C(=O)NC1CCCCC1
inactive: [1] 103% | [2] 84.7% | [3] 102% | [4] 97.4% | [5] 98.7% | [6] 102% | [7] 110% | [8] 103% | [9] 104% | [10] 119% | [11] 98.9% | [12] 90% | [13] 114% | [14] 96.5% | [15] 93.9% | [16] 103% | [17] 102% | [18] 111% | [19] 99.7%

CCC1=C[C@@H]2CN(C1)Cc1c([nH]c3ccccc13)[C@@](C(=O)OC)(c1cc3c(cc1OC)N(C)[C@H]1[C@@](O)(C(=O)OC)[C@H](OC(C)=O)[C@]4(CC)[C@@H]5C[C@@H]5CN5CC[C@]31[C@@H]54)C2
active: [1] -23.3% | [2] 3.05% | [4] 7.9% | [6] -79.9% | [8] 3.68% | [12] 3.11% | [16] -24.5% | [17] 1.97% | [18] -3.35% | [19] -19.3%
inactive: [3] 55.7% | [5] 22.5% | [7] 12.6% | [9] 14.4% | [10] 10.4% | [11] 19.3% | [13] 24.2% | [14] 19.6% | [15] 24.9%

CCOc1cc(Cl)c(C(C)NC(=O)c2cccc(OC)c2)cc1OCC (stereo not drawn)
inactive: [3] 84.2% | [4] 22.5% | [10] 34.9% | [16] 26.2%
active: [1] -39.4% | [2] 7.33% | [5] 6.15% | [6] -96.8% | [7] -76% | [8] -68.9% | [9] -44.6% | [11] -23.3% | [12] -92.5% | [13] -62.4% | [14] -73.3% | [15] -39.1% | [17] -24.5% | [18] -10.2% | [19] -19.1%

CCn1c(SCC(=O)Nc2cc(C(F)(F)F)ccc2Cl)nc2ccccc2c1=O
active: [7] -79.1% | [8] -7.15% | [9] -28.6% | [17] -3.31% | [18] -7.72% | [19] -16.2%
inactive: [1] 15.7% | [2] 13.4% | [3] 93.5% | [4] 47.9% | [5] 17.5% | [6] 25.7% | [10] 87.3% | [11] 57.1% | [12] 22.7% | [13] 33.7% | [14] 39.1% | [15] 48.4% | [16] 35.6%

COc1cc(C(=O)O/N=C(\N)Cc2cccc3ccccc23)cc(OC)c1OC
inactive: [3] 68.2% | [5] 27.6% | [11] 63% | [14] 42.9% | [15] 22.9% | [16] 44.6%
active: [1] -74.3% | [2] -19.4% | [4] -67.8% | [6] -97.9% | [7] -88.3% | [8] -81.9% | [9] -97% | [10] -80.9% | [12] -44.3% | [13] -43.8% | [17] -5.01% | [18] 1.56% | [19] -30.4%

CCCCCCc1cc2cc(-c3csc(/C=C/c4ccccc4)n3)c(=O)oc2cc1O
inactive: [3] 55.3% | [5] 25.1% | [11] 34.9% | [12] 13.5% | [13] 49% | [14] 41.6% | [15] 32.8%
active: [1] -37.8% | [2] 3.13% | [4] 0.326% | [6] -93.6% | [7] -68.3% | [8] -47.1% | [9] -96.1% | [10] -71.5% | [16] -25.3% | [17] 2.21% | [18] 4.75% | [19] -7.16%

CCOc1cc2c(cc1OCC)C(c1cc(C)c(O)c(C)c1)NCC2 (stereo not drawn)
inactive: [1] 98% | [2] 95.3% | [3] 101% | [4] 94% | [5] 82% | [6] 99.9% | [7] 91.3% | [8] 99.6% | [9] 107% | [10] 98.3% | [11] 95.7% | [12] 73.4% | [13] 107% | [14] 94.2% | [15] 85.2% | [16] 88.1% | [17] 89.6% | [18] 96.3% | [19] 80.7%

COc1cc(-c2c3c(cn2S(=O)(=O)c2ccccc2)-c2nc(N)sc2CC3)cc(OC)c1OC
active: [1] 9% | [17] 7.05% | [19] 9.55%
inactive: [2] 12.1% | [3] 29% | [4] 25.8% | [5] 41.8% | [6] 14.1% | [7] 51.1% | [8] 38.4% | [9] 68.6% | [10] 54.3% | [11] 54.1% | [12] 30.5% | [13] 53.4% | [14] 49.9% | [15] 34.2% | [16] 21.1% | [18] 23.5%

Cc1sc2ncnc(Sc3nc4ccccc4[nH]3)c2c1C
active: [1] -64.4% | [2] -85.4% | [3] -21.7% | [4] -80.9% | [5] -43.3% | [6] -96.9% | [7] -91.8% | [8] -80% | [9] -92.5% | [10] -81.6% | [12] -86.2% | [13] -87.2% | [14] -82.7% | [15] -68.6% | [17] -53.2% | [18] -48.4% | [19] -17.3%
inactive: [11] 25% | [16] 24.5%

CN(C)c1ccc(/C=C/c2ccnc3c(O)cccc23)cc1
active: [6] 8.23% | [7] -27.6% | [12] -2.54% | [15] -3.49% | [17] 6.75% | [18] -13.2% | [19] -11.1%
inactive: [1] 98.6% | [2] 28.5% | [3] 26.4% | [4] 12% | [5] 32% | [8] 13.1% | [9] 29.1% | [10] 11.8% | [11] 21.3% | [13] 41.6% | [14] 12.7% | [16] 45.1%

CCn1c(-c2nonc2Nc2ccc(OC)cc2)nc2ccccc21
inactive: [1] 102% | [2] 91.6% | [3] 111% | [4] 101% | [5] 107% | [6] 104% | [7] 96.2% | [8] 107% | [9] 107% | [10] 105% | [11] 109% | [12] 90.1% | [13] 101% | [14] 108% | [15] 102% | [16] 78.8% | [17] 105% | [18] 116% | [19] 110%

O=S(=O)(c1ccc(NC(=S)NC23CC4CC(CC(C4)C2)C3)cc1)N1CCCCC1
inactive: [1] 94.1% | [2] 93.3% | [3] 99.9% | [4] 85.2% | [6] 87.7% | [7] 80.8% | [8] 96.9% | [9] 95% | [10] 106% | [11] 96.5% | [12] 61.6% | [13] 111% | [14] 93.6% | [15] 61.8% | [16] 78.8% | [17] 13.9%
active: [5] 8.79% | [18] -14.7% | [19] -21.9%

O=[N+]([O-])c1cc2c(ccc3occc32)o1
active: [6] -77% | [8] -36.3% | [9] -63.5% | [10] -46% | [14] 4.13% | [15] -19.7% | [16] -5.92% | [17] 9.79%
inactive: [1] 11.8% | [2] 31.7% | [3] 49.4% | [4] 48.7% | [5] 66.7% | [7] 20.5% | [11] 32.4% | [12] 23.4% | [13] 35.7% | [18] 17.1% | [19] 10.9%

COc1cccc(C(=O)NC(c2ccc(C)cc2)c2cc(Cl)c3cccnc3c2O)c1 (stereo not drawn)
inactive: [1] 24.1% | [2] 28.8% | [3] 12.5% | [5] 22.8% | [9] 44% | [10] 22.8% | [11] 12.6% | [13] 27% | [14] 10.6% | [16] 23.1% | [18] 11.4% | [19] 11.3%
active: [4] 3.81% | [6] -56.8% | [7] -20% | [8] 6.79% | [12] -18.9% | [15] -3.64% | [17] 8.88%

O=C(O)CCCN1C(=O)C2C3CCC(C3)C2C1=O (stereo not drawn)
inactive: [1] 100% | [2] 95.8% | [3] 104% | [4] 104% | [5] 106% | [6] 101% | [7] 97% | [8] 103% | [9] 113% | [10] 101% | [11] 103% | [12] 90.5% | [13] 98.2% | [14] 109% | [15] 97.2% | [16] 105% | [17] 108% | [18] 104% | [19] 112%

COc1ccc(/C=C2\NC(=O)NC2=O)cc1O
inactive: [1] 107% | [2] 105% | [3] 102% | [4] 99.2% | [5] 101% | [6] 102% | [7] 103% | [8] 95.3% | [9] 104% | [10] 115% | [11] 99.7% | [12] 106% | [13] 109% | [14] 105% | [15] 85.6% | [16] 91.2% | [17] 97.6% | [18] 99.5% | [19] 102%
